Cycloheximide cs: Cycloheximide Counterscreen for Small Molecule Inhibitors of Shiga Toxin. actives 12% (n = 300,000). cell reporter, cycloheximide protein synthesis inhibition counterscreen. max response, %; in the data active = max response mostly above about 13%, no sharp cut-off; inactive = mostly below about 14%; note: read at 38.3 µM for the half of the compounds with a filed dose; 0% is about no effect
Shiga inhibitor: A qHTS for Small Molecule Inhibitors of Shiga Toxin. Vero cells, Shiga toxin protein synthesis inhibition reporter. inhibition, % at 38.7 µM. actives 9.2% (n = 290,000). AID 2315, 2010; in the data active = inhibition mostly above about 28%, no sharp cut-off; inactive = mostly below about 43%; note: 0% is about no effect
HCV inhibitor: qHTS Assay for Inhibitors of Hepatitis C Virus (HCV). Huh7.5.1 HCVcc-Cre infection, luciferase reporter, 44 h. actives 3.4% (n = 340,000). Potency, µM (highest dose often 41.8 µM), for inactives: top-dose activity change, negative = inhibition, actives largely listed as inhibitors; note: potency is the fitted concentration of half-maximal effect; % is set by controls: 0 for no effect and ±100 for the full control effect
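Reporter virus HCVcc-Cre (~0.5 moi) infects cells exposed to compound; seeding density 1,000 cells/well with 4 h settling beforehand. Luminescence, 15 sec read, taken 44 h post-infection following a 15 min RT substrate incubation.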
HCMV inh: qHTS Assay for inhibitors of the human cytomegalovirus (HCMV). HFF cells, HCMV-luciferase reporter, 72 h; stronger effect = lower value. activity change, negative = inhibition, % at 57.5 µM. actives 4.5% (n = 410,000). AID 1259415, 2018; in the data active = activity change below about -60%; inconclusive = no clear call, values can overlap the other calls; inactive = above about -39%; note: % is set by controls: 0 for no effect and ±100 for the full control effect
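Luciferase read-out from HCMV-luciferase-infected HFFs (MOI 1 PFU/cell) 72 h post infection at 37C; compounds added after 16 h cell attachment; activity normalized between buffer-only basal and Salinomycin (10uM) inhibitor controls.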
Pf growth 48h: Primary qHTS for delayed death inhibitors of the malarial parasite plastid, 48 hour incubation; P. falciparum luciferase growth in erythrocytes, 48 h; Potency, µM (doses to about 28.7 µM), without a hit: at the top dose activity change, negative = inhibition, actives largely listed as inhibitors; actives 5.9% (n = 310,000); note: potency is the fitted concentration of half-maximal effect; % is set by controls: 0 for no effect and ±100 for the full control effect
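Erythrocytes infected with P. falciparum carrying an integrated firefly luciferase reporter (2% hematocrit, 0.1% parasitemia final) were exposed to compounds in RPMI 1640 with 0.5% Albumax at 37 C, 5% CO2. Growth inhibition was scored as reduced luminescence.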
Pf growth 96h: Primary qHTS for delayed death inhibitors of the malarial parasite plastid, 96 hour incubation; Potency, µM (highest dose often 28.7 µM), for inactives: at the highest dose activity change, negative = inhibition, actives largely listed as inhibitors; AID 504834, 2011; P. falciparum luciferase reporter growth, 96 h; actives 6.9% (n = 320,000); note: potency is the fitted concentration of half-maximal effect; % is set by controls: 0 for no effect and ±100 for the full control effect
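Erythrocytes infected with luciferase-expressing P. falciparum were dispensed at 2% hematocrit and 0.05% parasitemia (final), then incubated with compounds 96 hours at 37 C in 5% CO2. Luminescence after detection reagent addition reported growth.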
The depositor's hits bear a star; i = inactive; ? = inconclusive; / = not tested or not shown. Rows were chosen to be rich in hits. Some 21% of all compounds tested hit in one or more screens of this group. Unless noted, calls come from the whole dose curve; as a rule, active = well fitted inhibition curve with a large enough effect; inconclusive = small, poorly fitted or top-dose-only effect, or another doubt; inactive = no such curve, though single readings can be large or run the other way.

SMILES | Cycloheximide cs | Shiga inhibitor | HCV inhibitor | HCMV inh | Pf growth 48h | Pf growth 96h
Oc1cccc(/C=N/N2CCCCC2)c1O | 40* | 96* | -29% | -23 | 76% | 6%
Cc1cc(C)c2nc(C(F)(F)F)nc(N3CCN(C(=O)c4ccco4)CC3)c2c1 | -1 | 2 | 13µM* | ? | ? | ?
Cc1ccc(N2CN=C3SCC(=O)N3C2)cc1C | 22* | 43 | 12% | 28 | 4% | ?
NS(=O)(=O)c1ccc(NC(=O)CN2CCN(S(=O)(=O)/C=C/c3ccccc3)CC2)cc1 | -2 | 13 | -13% | -100* | -21% | 7%
O=S1(=O)C=C(Sc2nc3cc(Cl)ccc3o2)c2ccccc21 | 18* | 40 | 7.9µM* | / | ? | 19%
CS(=O)(=O)N1CCC(C(=O)Nc2ccc(OCc3ccccc3)cc2)CC1 | 0 | 23 | 13% | 5 | -9% | /
CCCCOc1ccc(C(=O)NCC(=O)N2CCN(Cc3ccc4c(c3)OCO4)CC2)cc1 | / | / | ? | -68* | ? | ?
CCC(=O)C1=C(c2ccc(C)cc2)N(C(=O)CC)n2c(nnc2C2CCCCC2)S1 | / | / | / | 12 | / | /
CCCn1c(=O)c(C(=O)NCc2ccc(OC)c(OC)c2)c(O)c2ccccc21 | -6 | -22 | 14µM* | 58 | ? | 200%
COc1ccc(F)cc1CN1CCN(C(=O)CCC(=O)Nc2nnc(C(C)C)s2)CC1 | -3 | 19 | -16% | -13 | -13% | ?
CCOC(=O)C1=CC[C@H]2c3c(c4ccccc4n3C)C[C@H]1N2C | / | / | -1% | -7 | 1% | ?
Oc1ccc(/C=N/N2CCCCC2)c(O)c1 | 49* | 107* | 3% | -16 | 59% | 33%
CCN(c1ccccc1)S(=O)(=O)c1ccc(NC(=S)NC(=O)c2cccs2)cc1 | 17 | 30* | 10µM* | ? | ? | ?
COc1cc(/C=C/C(=O)c2c(O)n(CCc3ccccc3)c(=O)[nH]c2=O)ccc1O | -1 | 11 | -2% | -97* | -23% | ?
CCOC(=O)c1cnc(SCc2ccc(C)cc2)nc1N | 33* | 106* | -13% | 99 | 70% | 0.052µM*
C[C@H]1CN([C@@H](C)CO)C(=O)c2cccc(NS(=O)(=O)c3ccc(Cl)cc3)c2O[C@@H]1CN(C)CC1CCCCC1 | / | / | -2% | -34 | / | /
COC(=O)C1=C(c2ccc(Cl)c(C(F)(F)F)c2)C[C@@H]2CC[C@H]1N2C(=O)NCCOc1ccccc1Cl | / | / | 10µM* | / | 9.3µM* | 6.6µM*
C=CCn1c(=S)[nH]c2ccc(Br)cc2c1=O | -2 | -21 | 11% | -61* | 0% | /
O[C@H]1[C@H](O)[C@@H](O)CN2CC[C@H](O)[C@H]12 | 7 | -3 | 14% | -35 | -15% | 20%
Oc1cc(Cl)ccc1Oc1ccc(Cl)cc1Cl | -1 | 7 | -12% | -34 | 9.5µM* | 6µM*
CC(=Nc1ccccc1)C1=C(O)CCCC1=O | -5 | -2 | 1% | -12 | 2% | 12µM*
Cc1cc(OCc2cc(C(=O)N(C)CC3CCOCC3)no2)cc(C)c1Cl | 35* | 46* | ? | 0 | -6% | ?
CN(CCOc1ccc(Cl)cc1)c1ccc(S(=O)(=O)N2CCCCC2)cn1 | 1 | -5 | 14µM* | -11 | -16% | -29%
CC(=O)Nc1cc(-c2ccc(F)cc2)[nH]n1 | 24* | 129 | -1% | -31 | 87% | -3%
CCC1=C(OC(=O)N(CC)CC)N2C(=O)OC(=NCc3ccccc3)[C@]2(C)[C@H]2C1=CC[C@H]1C(=O)N(CC)C(=O)[C@H]12 | -2 | -5 | -18% | -26 | 12µM* | ?
SMILES | Cycloheximide cs | Shiga inhibitor | HCV inhibitor | HCMV inh | Pf growth 48h | Pf growth 96h
CC1=C(C(N)=O)C(c2cccs2)n2nc(-c3cccc(C)c3)nc2N1 (configuration not stated) | -4 | 19 | 4% | 56 | -17% | 10µM*
N#Cc1c(NC(=O)c2cnn3cccnc23)sc2c1CCCC2 | 14 | 41 | 10% | -15 | 52% | 29%
COc1cccc(CNC(=O)c2ccc(-n3c(C)cc4c3CCC(C)C4)cc2)c1 (configuration not stated) | / | / | / | -83* | / | /
C[C@H](NC(=O)[C@H]1N2C(=O)c3ccccc3C2SC1(C)C)C(=O)N1CCC[C@H]1C(=O)O (some centres not stated) | -3 | -5 | 1µM* | 14 | ? | ?
COc1ccccc1C(CNC(=O)c1cc(C)nc2ccccc12)N(C)C (configuration not stated) | 2 | -4 | 1% | -26 | 9% | 22%
COC(=O)C1=C(c2ccc(-c3ccccc3)c(F)c2)C[C@@H]2CC[C@H]1N2C(=O)NCCNC(C)=O | / | / | -9% | -19 | ? | -6%
CCOC(=O)C1=C(C)N=C2SC(C(=O)OC)=CC(=O)N2C1c1ccc(OC)cc1 (configuration not stated) | -4 | -5 | -1% | 6 | ? | i
CC(C)(C)c1ccc(OCCC(=O)NC2=NCCS2)cc1 | 12* | 42 | -7% | 28 | 24% | /
COc1cc(C(=O)O[C@H]2C/C(C)=C/CC/C(C)=C/[C@@H](O)C2C(C)C)ccc1O (some centres not stated) | 11 | -2 | / | / | / | /
COc1ccc(/C=C(\C#N)c2nc3ccccc3c(=O)[nH]2)cc1OC | / | / | / | -1 | / | /
COc1cc(C(=O)NCC(c2cccnc2)N2CCN(c3ccccc3)CC2)cc(OC)c1OC (configuration not stated) | -1 | -6 | ? | 42 | 13µM* | ?
CCOC(=O)C1CCCN(C(=O)CCCn2c(=O)c3cccn3c3cccnc32)C1 (configuration not stated) | 2 | -9 | 0% | -13 | 25% | ?
CCOC(=O)Nc1nc(-c2ccccc2)c(C(=O)c2ccc(Cl)cc2)s1 | -3 | -21 | ? | -67* | ? | /
Nc1ccc(O)c([N+](=O)[O-])c1 | / | / | 21% | 12 | 11% | ?
O=C1CN(c2nc3nonc3nc2N2CCCCC2)CCN1 | -1 | -8 | 9% | 36 | 10% | ?
CCc1ccc(C(=O)Nc2ccc3c(c2)n(C)c(=O)n3C)cc1 | 12* | / | -13% | ? | 2% | ?
CC(C)c1ccc(NC(=O)Cn2c(=O)n(Cc3nc(-c4ccccc4)no3)c(=O)c3cc4c(cc32)OCO4)cc1 | / | / | / | 27 | / | /
COc1ccc(C(=O)NCC(=O)OCc2cc(=O)n3nc(C4CCCCC4)sc3n2)cc1 | / | / | / | 11 | / | /
Fc1ccc(/C=N/N2CCOCC2)c(F)c1 | 21* | 38 | 14% | -17 | -4% | -3%
